# From the supplement of paper PMC3545927
# This is one part of the list. The hit rate among all sequences tested is not known here.
# Target: furin, P09958
# Assay: furin cleavage Z-score vs untreated control; higher = more cleavage, active = 3.5 or more, inactive = 1 or less, 8 variable residues between constant flanks
# In short: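 Sequencing of released DNA, tagged with adapters by PCR, gave read counts used as abundance. That DNA was freed when purified furin cut N-terminally bead-bound 8-mer peptides fused to a cDNA oligonucleotide, in 0.01 ml reactions at 1:10 enzyme:substrate in 50 mM HEPES pH 7.5 with CaCl2 and NaCl, lasting 7.5, 15 or 30 min. The cleavage Z-score was the lowess-adjusted log count versus furin-free reactions, scaled by median absolute deviation.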
# furin, P09958, sequence (P09958 whole entry): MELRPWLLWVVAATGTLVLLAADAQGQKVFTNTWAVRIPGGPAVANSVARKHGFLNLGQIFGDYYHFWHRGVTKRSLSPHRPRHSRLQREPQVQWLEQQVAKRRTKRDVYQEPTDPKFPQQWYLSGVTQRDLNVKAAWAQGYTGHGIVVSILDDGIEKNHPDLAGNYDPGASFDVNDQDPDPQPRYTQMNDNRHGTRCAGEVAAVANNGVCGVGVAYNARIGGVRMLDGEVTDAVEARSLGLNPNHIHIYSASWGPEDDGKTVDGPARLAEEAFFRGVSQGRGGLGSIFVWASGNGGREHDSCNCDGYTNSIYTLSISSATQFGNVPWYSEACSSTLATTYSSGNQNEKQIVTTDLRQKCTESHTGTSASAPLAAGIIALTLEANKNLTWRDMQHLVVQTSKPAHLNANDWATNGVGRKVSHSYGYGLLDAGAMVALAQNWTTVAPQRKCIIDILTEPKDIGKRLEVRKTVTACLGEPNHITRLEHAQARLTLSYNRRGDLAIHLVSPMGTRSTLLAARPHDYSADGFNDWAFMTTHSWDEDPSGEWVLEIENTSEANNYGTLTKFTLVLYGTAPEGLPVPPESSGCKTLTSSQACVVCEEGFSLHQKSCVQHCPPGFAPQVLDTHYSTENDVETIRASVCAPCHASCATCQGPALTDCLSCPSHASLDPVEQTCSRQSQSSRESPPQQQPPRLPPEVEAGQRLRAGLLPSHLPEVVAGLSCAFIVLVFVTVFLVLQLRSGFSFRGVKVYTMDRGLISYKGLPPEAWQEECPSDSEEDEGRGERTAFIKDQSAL
Sequence,furin cleavage Z-score (7.5 min),furin cleavage Z-score (15 min),furin cleavage Z-score (30 min)
CAVDGIMHTRAGNASASA [HC1171],1.01,-0.806 (inactive),1.2
CARLHRFWEGAGNASASA [FS-1739],1.61,-1.73 (inactive),0.551 (inactive)
CASTALAELAAGNASASA [HC1331],-1.46 (inactive),-0.668 (inactive),0.259 (inactive)
CALTQRTARAAGNASASA [FS-59],6.17 (active),5.48 (active),5.53 (active)
CASTPCSAHAAGNASASA [HC2563],1.54,0.374 (inactive),-0.524 (inactive)
CAPLGGAARAAGNASASA [HC232],-0.625 (inactive),-0.427 (inactive),-0.526 (inactive)
CASTARLARAAGNASASA [FS-1287],5.91 (active),8.42 (active),8.27 (active)
CAALSRTARAAGNASASA [FS-1510],8.19 (active),7.7 (active),6.47 (active)
CAALSRVRRAAGNASASA [FS-973],8.87 (active),9.48 (active),6.93 (active)
CAVPASAYQVAGNASASA [HC254],0.602 (inactive),-1.58 (inactive),-0.419 (inactive)
CAEVLTSTWVAGNASASA [HC2185],0.631 (inactive),-0.524 (inactive),0.492 (inactive)
CAALGINAVAAGNASASA [HC865],0.253 (inactive),0.918 (inactive),-1.14 (inactive)
CAALGRKARAAGNASASA [FS-115],6.64 (active),6.76 (active),5.64 (active)
CASTARIRRNAGNASASA [FS-198],11.3 (active),11.2 (active),10.4 (active)
CASTPCSAHNAGNASASA [HC2581],-0.0473 (inactive),1.28,-0.895 (inactive)
CAHIARALRNAGNASASA [FS-662],0.331 (inactive),1.47,0.623 (inactive)
CASHSRVRRAAGNASASA [FS-294],11.4 (active),9.7 (active),7.37 (active)
CAFDEMEECSAGNASASA [HC1013],0.602 (inactive),0.715 (inactive),0.322 (inactive)
CARQERNKRFAGNASASA [FS-711],8.02 (active),9.31 (active),10.8 (active)
CAREHRSGEPAGNASASA [FS-2004],-1.1 (inactive),-0.712 (inactive),-1.7 (inactive)
CARIVRSLMPAGNASASA [FS-2956],6.15 (active),8.67 (active),10.9 (active)
CARHLRSKVTAGNASASA [FS-1955],-0.109 (inactive),-0.365 (inactive),0.464 (inactive)

Sequence,furin cleavage Z-score (7.5 min),furin cleavage Z-score (15 min),furin cleavage Z-score (30 min)
CAHIFRKRRPAGNASASA [FS-439],-0.371 (inactive),-0.427 (inactive),-0.596 (inactive)
CAAQAREKRFAGNASASA [FS-1511],6.88 (active),8.08 (active),8.04 (active)
CARKNRSHIPAGNASASA [FS-1730],0.266 (inactive),-0.138 (inactive),-0.417 (inactive)
CARHLRSLEPAGNASASA [FS-2420],5.02 (active),6.47 (active),5.66 (active)
CAEVPCHRPEAGNASASA [HC2412],1.1,0.551 (inactive),-0.217 (inactive)
CAEVICHRPSAGNASASA [HC2344],-0.36 (inactive),-0.916 (inactive),1.17
CALTPCSGSWAGNASASA [HC1825],-0.28 (inactive),-0.817 (inactive),-0.734 (inactive)
CATELDGVRLAGNASASA [HC1222],-1.97 (inactive),-0.317 (inactive),-1.04 (inactive)
CARHLREVGDAGNASASA [FS-1715],2.58,3.76 (active),3.94 (active)
CARQNRSVRLAGNASASA [FS-1916],2.12,3.53 (active),4 (active)
CARQNRWKRQAGNASASA [FS-956],13.6 (active),16.1 (active),9.49 (active)
CARQNRGFRAAGNASASA [FS-3040],-0.161 (inactive),0.266 (inactive),0.111 (inactive)
CAVEIRQVGDAGNASASA [HC1206],-0.56 (inactive),-1.09 (inactive),-1.86 (inactive)
CARHKRGRGDAGNASASA [FS-1714],0.301 (inactive),2.2,1.5
CARQNREKRFAGNASASA [FS-493],8.07 (active),9.73 (active),9.9 (active)
CAETAGARLVAGNASASA [HC829],1.45,1.12,-1.04 (inactive)
CAAASCGGVVAGNASASA [HC568],-0.496 (inactive),-0.825 (inactive),0.0661 (inactive)
CAVVCCSMNYAGNASASA [HC2081],-0.198 (inactive),-1.19 (inactive),-1.03 (inactive)
CALFYHHKFNAGNASASA [HC381],-0.625 (inactive),-2.1 (inactive),-0.731 (inactive)
CARHLREKRFAGNASASA [FS-706],6.75 (active),9.12 (active),10.1 (active)
CARHLRANMTAGNASASA [FS-2939],-0.54 (inactive),-1.02 (inactive),-1.63 (inactive)
CARHLRNVYAAGNASASA [FS-2940],0.638 (inactive),-0.594 (inactive),1.3
